# Several values for one entry are separate records, joined by “and”; a condition that tells them apart may be missing. Equal values may be shown once. Inconclusive results are not listed. Activity calls are given as the source filed them.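 How the source made its calls, unless noted: active means inhibition above 50%, about 3 SD of the validation set; inactive means the rest.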
# Columns and labels:
# [1] = yeast TOR pathway RPL19A-GFP modulators, primary screen, cell-based, S. cerevisiae, multiplex flow cytometry (AID 1862; in the data active means percent of DMSO control GFP below about 86%;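 further: lower values mimic rapamycin by blocking the RPL19A rise seen in DMSO cells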); details: S. cerevisiae RPL19A-GFP strain, flow cytometry fluorescence, 3 h; at 10 µM; stronger effect = lower value
# [2] = modulators of MEP2-GFP levels in yeast, primary screen, S. cerevisiae, multiplex flow cytometry (AID 1867;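 active means GFP response, as percent of the DMSO control, above the screen-wide mean plus 3 SD, about 139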;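 further: median GFP channel fluorescence of barcode-gated MEP2-GFP cells measured by flow cytometry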); details: S. cerevisiae MEP2-GFP strain, 3 h, at 10 µM, stronger effect = higher value, 100% means same as DMSO wells
# [3] = modulators of CIT2-GFP expression in yeast, primary screen, S. cerevisiae, GFP fusion, multiplex flow cytometry (AID 1870;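 active means percent response above a set limit, the screen-wide mean plus 3 SD, cut at about 130% in these data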;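 further: barcoded CIT2-GFP strain pooled with four other GFP strains with rapamycin as positive control; median GFP fluorescence per well over plate mean of DMSO wells so 100% = DMSO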); details: 3 h, at 10 µM, stronger effect = higher value
# [4] = modulators of LAP4-GFP expression in yeast, primary screen, S. cerevisiae, multiplex flow cytometry (AID 1873;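 active means GFP signal, as percent of the solvent control, above the screen mean plus 3 SD, about 149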); details: 3 h, at 10 µM, stronger effect = higher value
# [5] = modulators of AGP1-GFP expression in yeast TOR pathway, primary screen, cell-based, multiplex flow cytometry, S. cerevisiae (AID 1887;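 active means GFP signal above the screen-wide mean plus 3 SD, that is over about 124.5% of the solvent control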;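 further: AGP1-GFP fusion strain of S. cerevisiae within a five-strain barcoded multiplex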); details: 3 h, at 10 µM, stronger effect = higher value
# [6] = inhibitors of CD8+ T cell-vesicle binding, pilot screen, LFA-1/ICAM-1 modulator project, MLPCN validation set, flow cytometry (AID 2523;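 active means response below a set limit, under 55% cells CD8-positive and vesicle-bound, and CD8 cells' 90th-percentile brightness under 279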;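 on vesicle binding response: mean PE anti-B7-1 fluorescence of CD8+ cells relative to row control; 100% = QL9-loaded vesicles with DMSO vehicle in the same plate row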); details: 2C mouse CD8+ T cells, at 7 µM, stronger effect = lower value; double positive events: measured here: CD8+/vesicle+ event percentage
# [7] = target: Integrin beta-1 (Homo sapiens) + Integrin alpha-4 (Homo sapiens) (UniProt P13612+P05556); assay: inhibition of HUTS-21 binding to VLA-4, pilot screen, VLA-4 allosteric modulator project, U937 cells, HUTS-21 mAb, flow cytometry, validation set (AID 2674); details: HUTS-21 LIBS mAb binding, at 6.7 µM, stronger effect = higher value, binding induced by LDV ligand;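 further: antibody binding induced by the VLA-4 ligand LDV present at three times its Kd; 0% = LDV ligand with antibody and no compound and 100% = antibody without LDV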
# Chain of Integrin beta-1 (Homo sapiens) + Integrin alpha-4 (Homo sapiens) (P05556 whole entry, looked up): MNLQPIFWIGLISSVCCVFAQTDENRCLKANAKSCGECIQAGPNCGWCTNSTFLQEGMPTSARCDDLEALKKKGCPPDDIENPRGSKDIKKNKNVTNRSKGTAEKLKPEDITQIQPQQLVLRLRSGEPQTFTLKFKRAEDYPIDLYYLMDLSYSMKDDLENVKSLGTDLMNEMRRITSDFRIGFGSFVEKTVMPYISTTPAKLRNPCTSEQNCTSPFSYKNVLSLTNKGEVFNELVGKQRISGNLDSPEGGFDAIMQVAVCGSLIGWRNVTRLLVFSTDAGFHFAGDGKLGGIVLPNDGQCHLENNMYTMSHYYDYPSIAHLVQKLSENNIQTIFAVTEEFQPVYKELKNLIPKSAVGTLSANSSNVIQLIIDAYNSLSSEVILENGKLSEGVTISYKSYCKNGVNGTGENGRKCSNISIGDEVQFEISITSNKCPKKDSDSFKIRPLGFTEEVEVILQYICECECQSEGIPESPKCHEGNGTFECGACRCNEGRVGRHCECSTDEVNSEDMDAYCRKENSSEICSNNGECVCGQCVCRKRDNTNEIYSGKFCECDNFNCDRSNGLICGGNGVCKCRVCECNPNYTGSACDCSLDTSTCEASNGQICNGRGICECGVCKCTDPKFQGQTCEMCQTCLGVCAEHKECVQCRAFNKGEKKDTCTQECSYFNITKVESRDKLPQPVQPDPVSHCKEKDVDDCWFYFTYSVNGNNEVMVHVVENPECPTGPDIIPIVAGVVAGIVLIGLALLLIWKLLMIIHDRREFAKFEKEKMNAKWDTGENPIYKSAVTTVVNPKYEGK
# Chain of Integrin beta-1 (Homo sapiens) + Integrin alpha-4 (Homo sapiens) (P13612 whole entry, looked up): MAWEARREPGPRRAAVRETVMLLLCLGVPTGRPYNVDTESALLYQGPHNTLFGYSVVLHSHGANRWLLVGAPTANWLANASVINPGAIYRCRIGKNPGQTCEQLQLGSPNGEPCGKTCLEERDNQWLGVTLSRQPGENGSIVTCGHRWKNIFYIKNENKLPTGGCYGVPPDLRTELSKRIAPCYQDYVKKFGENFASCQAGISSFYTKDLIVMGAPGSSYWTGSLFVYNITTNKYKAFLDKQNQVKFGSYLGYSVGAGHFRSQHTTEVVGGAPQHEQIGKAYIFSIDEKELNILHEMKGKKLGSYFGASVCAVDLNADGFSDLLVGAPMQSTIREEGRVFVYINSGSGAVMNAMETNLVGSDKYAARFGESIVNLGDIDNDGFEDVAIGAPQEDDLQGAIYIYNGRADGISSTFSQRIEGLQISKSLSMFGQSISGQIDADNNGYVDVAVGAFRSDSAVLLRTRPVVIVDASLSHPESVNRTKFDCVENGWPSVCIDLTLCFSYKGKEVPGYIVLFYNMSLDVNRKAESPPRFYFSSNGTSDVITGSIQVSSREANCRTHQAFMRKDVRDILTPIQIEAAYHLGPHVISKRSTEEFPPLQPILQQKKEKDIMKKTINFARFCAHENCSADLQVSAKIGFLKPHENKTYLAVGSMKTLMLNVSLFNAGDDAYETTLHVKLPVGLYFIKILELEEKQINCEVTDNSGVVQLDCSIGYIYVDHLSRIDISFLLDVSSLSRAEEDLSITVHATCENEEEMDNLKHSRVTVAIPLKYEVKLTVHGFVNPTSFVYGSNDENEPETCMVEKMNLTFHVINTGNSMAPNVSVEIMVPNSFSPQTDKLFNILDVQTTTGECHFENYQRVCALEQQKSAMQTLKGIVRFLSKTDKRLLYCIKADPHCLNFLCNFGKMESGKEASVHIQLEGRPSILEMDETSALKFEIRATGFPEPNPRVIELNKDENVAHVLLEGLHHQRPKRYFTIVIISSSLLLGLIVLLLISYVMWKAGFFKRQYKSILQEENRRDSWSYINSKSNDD
# [8] = superoxide lowering in aged yeast cells, pilot screen, validation compound set (AID 2706;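 active means superoxide response below 65% of plate, a cut near 3 SD across the whole screen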;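 further: yeast exposed to compound for one week at 30 degrees C before staining; 100% = mean of all compound wells on the same plate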); details: S. cerevisiae aging, superoxide DHE fluorescence; at 10 µM; stronger effect = lower value
# [9] = target: Beta-adrenergic receptor kinase 1 (Homo sapiens) (UniProt P25098); assay: GRK2 binders displacing RNA aptamer, biochemical, validation, human GRK2, bead flow cytometry (AID 488806;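 active means aptamer binding inhibition above 30%, about 3 SD of noise from non-fluorescent compounds; inactive means inhibition at or below 30%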); details: bead-bound GRK2, FAM-aptamer displacement, at 10 µM, stronger effect = higher value
# Chain of Beta-adrenergic receptor kinase 1 (Homo sapiens) (P25098 whole entry, looked up): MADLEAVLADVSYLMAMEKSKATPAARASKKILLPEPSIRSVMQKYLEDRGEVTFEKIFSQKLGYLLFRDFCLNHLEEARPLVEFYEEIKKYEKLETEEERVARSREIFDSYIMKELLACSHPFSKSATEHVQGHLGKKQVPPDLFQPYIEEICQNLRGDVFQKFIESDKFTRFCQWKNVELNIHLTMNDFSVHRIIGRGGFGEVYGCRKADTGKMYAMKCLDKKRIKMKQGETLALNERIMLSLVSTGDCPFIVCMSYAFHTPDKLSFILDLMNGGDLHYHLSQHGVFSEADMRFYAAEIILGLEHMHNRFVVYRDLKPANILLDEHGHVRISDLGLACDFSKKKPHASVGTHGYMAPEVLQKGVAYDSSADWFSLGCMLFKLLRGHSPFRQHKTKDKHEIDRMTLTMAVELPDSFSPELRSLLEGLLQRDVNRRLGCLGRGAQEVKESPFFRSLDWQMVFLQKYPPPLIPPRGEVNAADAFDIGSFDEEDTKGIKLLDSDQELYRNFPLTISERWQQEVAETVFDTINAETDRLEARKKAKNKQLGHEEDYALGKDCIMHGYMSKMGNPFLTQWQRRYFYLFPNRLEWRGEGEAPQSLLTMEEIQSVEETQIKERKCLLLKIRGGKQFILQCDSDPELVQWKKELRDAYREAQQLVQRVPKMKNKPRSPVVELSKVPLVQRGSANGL
# [10] = target: Beta-2 adrenergic receptor (Homo sapiens) (UniProt P07550); assay: beta2AR agonists driving receptor internalization, pilot screen, cell-based, FAP fluorogen, flow cytometry, validation set (AID 504459;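 active means percent response above 42, roughly 3 SD of non-fluorescent test compounds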;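 further: agonist-driven loss of surface beta2AR via internalization measured by FAP dye flow cytometry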); details: Am2.2-beta2AR cells, FAP surface receptor flow cytometry; at 10 µM; stronger effect = higher value
# Chain of Beta-2 adrenergic receptor (Homo sapiens) (P07550 whole entry, looked up): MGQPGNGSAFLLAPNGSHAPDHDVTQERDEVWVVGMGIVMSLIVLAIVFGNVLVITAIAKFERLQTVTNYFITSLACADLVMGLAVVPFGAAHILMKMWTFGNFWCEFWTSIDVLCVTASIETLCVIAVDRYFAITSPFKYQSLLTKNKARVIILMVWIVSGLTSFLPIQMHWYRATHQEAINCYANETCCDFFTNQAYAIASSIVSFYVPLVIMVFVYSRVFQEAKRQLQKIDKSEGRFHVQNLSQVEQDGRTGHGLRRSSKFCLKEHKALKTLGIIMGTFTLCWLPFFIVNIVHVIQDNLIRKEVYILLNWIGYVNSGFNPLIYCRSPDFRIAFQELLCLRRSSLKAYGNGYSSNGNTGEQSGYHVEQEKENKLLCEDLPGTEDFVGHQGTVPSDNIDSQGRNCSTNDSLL
# [11] = target: AP-2 complex subunit beta (Homo sapiens) (UniProt P63010); assay: inhibitors of arrestin peptide binding to AP2, pilot screen, biochemical, validation set, GST-AP2 beads, flow cytometry (AID 504541;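 active means inhibition above 54%, about 3 SD of non-fluorescent compounds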;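 further: AP2 carries R879A mutation and is captured from E. coli lysate; bead-bound FITC arrestin peptide fluorescence measuring arrestin peptide binding to AP2; 0% = DMSO wells and 100% = excess unlabeled arrestin peptide control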); details: FITC arrestin peptide, at 10 µM, stronger effect = higher value, AP2 beta2 appendage fragment, R879A mutant
# Chain of AP-2 complex subunit beta (Homo sapiens) (P63010 whole entry, looked up, the tested form may be a part, one chain of several): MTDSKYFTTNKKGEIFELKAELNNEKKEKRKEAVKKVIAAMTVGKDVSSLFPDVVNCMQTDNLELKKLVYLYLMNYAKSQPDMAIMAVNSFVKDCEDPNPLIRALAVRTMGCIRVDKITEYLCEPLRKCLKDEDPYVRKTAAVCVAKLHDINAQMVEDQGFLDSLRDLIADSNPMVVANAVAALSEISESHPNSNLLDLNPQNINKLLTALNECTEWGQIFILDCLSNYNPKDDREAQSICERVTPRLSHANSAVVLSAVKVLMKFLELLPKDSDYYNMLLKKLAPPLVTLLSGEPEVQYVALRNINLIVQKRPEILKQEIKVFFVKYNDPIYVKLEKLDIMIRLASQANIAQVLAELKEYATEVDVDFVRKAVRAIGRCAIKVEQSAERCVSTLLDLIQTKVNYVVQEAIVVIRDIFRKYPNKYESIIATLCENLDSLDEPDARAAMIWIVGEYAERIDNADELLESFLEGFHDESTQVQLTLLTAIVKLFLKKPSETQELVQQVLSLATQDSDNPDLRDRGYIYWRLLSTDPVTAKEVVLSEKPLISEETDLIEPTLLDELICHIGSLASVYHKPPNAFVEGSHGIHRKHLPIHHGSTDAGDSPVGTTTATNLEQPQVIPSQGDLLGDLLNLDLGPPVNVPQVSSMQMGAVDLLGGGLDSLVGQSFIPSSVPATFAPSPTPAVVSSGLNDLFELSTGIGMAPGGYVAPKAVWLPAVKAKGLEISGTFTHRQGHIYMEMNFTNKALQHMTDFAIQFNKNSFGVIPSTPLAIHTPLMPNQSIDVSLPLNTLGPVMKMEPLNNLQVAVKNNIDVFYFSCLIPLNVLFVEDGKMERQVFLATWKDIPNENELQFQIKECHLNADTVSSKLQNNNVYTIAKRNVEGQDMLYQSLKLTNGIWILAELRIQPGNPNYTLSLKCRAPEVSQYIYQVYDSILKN
# [12] = yeast V-ATPase proton transport modulators, S. cerevisiae, pHLuorin, HTS validation (AID 504600; in the data active means response above about 15%;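 further: plate controls were DMSO for no effect and reference compound for full effect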); details: S. cerevisiae pHLuorin cytosolic pH, at 10 µM, stronger effect = higher value
# [13] = tested on: anti-desmoglein-3 scFv antibody binding to human DSG3; assay: inhibitors of anti-DSG3 scFv binding to DSG3, pilot screen, biochemical, validation compound set, bead-based, flow cytometry (AID 588368;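 active means binding below the plate cutoff, the plate median minus 3 SD, with a reading above zero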;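 further: signal is the median channel fluorescence of bead-bound GFP antibody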); details: Protein G beads, DSG3-Fc, scFv-GFP binding, at 10 µM, stronger effect = lower value
# [14] = inhibitors of fungal efflux pumps CDR1, CDR2, MDR1, pilot screen, validation compound set, multiplex, phenotypic (AID 588506;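 active means efflux inhibition above 0.42, the validation set average plus 4 SD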;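 further: Nile Red retained in cells so higher fluorescence means more efflux inhibition; 0 = negative control wells and 1 = enniatin B 25 µM full block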); details: S. cerevisiae pump-expressing triplex, Nile Red efflux flow cytometry; at 10 µM; stronger effect = higher value; the pumps come from Candida albicans
# [15] = target: ATP-binding cassette sub-family B member 6 (Homo sapiens) (UniProt Q9NP58); assay: ABCB6 transporter inhibitors, pilot screen, K562-ABCB6 cells, flow cytometry, validation set (AID 588550;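 active means inhibition above the screen-wide mean plus 3 SD, about 51%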;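 further: 0% = DMSO wells and 100% = benzethonium chloride 70 µM positive control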); details: K562-ABCB6 porphyrin accumulation, 1 h, at 10 µM, stronger effect = higher value
# Chain of ATP-binding cassette sub-family B member 6 (Homo sapiens) (Q9NP58 whole entry, looked up): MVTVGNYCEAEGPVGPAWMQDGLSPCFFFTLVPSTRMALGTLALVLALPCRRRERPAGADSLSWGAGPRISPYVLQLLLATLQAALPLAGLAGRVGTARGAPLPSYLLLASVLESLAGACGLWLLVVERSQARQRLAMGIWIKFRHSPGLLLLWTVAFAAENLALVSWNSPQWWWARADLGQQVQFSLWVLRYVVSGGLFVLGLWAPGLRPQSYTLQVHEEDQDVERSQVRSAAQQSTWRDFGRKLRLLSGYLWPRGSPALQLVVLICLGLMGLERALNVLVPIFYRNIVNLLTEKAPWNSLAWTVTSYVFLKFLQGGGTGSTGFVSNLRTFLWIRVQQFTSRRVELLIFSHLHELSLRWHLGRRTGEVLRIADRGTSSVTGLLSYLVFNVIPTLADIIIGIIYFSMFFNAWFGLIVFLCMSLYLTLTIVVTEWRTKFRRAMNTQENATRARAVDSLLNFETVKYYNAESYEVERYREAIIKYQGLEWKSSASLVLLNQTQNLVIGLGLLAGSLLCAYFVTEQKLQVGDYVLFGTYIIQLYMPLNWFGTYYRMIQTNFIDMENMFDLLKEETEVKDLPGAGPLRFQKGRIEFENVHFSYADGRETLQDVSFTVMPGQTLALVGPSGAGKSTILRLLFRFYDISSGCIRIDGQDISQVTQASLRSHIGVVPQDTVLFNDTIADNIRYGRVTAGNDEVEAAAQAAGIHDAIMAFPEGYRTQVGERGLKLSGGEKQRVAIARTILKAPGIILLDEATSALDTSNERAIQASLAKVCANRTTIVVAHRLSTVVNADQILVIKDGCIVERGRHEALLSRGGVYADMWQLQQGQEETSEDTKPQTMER
# [16] = promoters of myeloid differentiation in arrested cells, primary screen, cell-based, GFP/MAC1 double positive, flow cytometry, validation set (AID 588685;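 active means differentiation response of at least 50%, scaled between solvent and reference control, from cells with both markers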;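 further: compound exposure lasts four days before antibody staining and flow analysis; 0% = DMSO wells and 100% = 5 µM fulvestrant positive control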); details: ER-HoxA9 marrow cells, stronger effect = higher value, normalized: vehicle 0, fulvestrant 100
Compound,percent of DMSO control GFP [1],GFP response vs DMSO [2],percent response of DMSO control [3],GFP response vs DMSO [4],"GFP response, % of DMSO [5]",double positive events [6],vesicle binding response [6],inhibition [7],superoxide response (% of plate) [8],aptamer binding inhibition [9],response [10],inhibition [11],response [12],binding (% of control) [13],efflux inhibition (fraction of control) [14],inhibition [15],differentiation response [16]
Cc1cn([C@H]2C=C[C@@H](CO)O2)c(=O)[nH]c1=O,101% (inactive),104% (inactive),94.2% (inactive),92% (inactive),93.5% (inactive),65.8%,705% (inactive),16.1% (inactive),94.6% (inactive),3% (inactive),-6.71% (inactive),-12% (inactive),3.71% (inactive),101% (inactive),0.02 (inactive),3% (inactive),1.22% (inactive)
Cc1nc(NC(CC(C)C)C(=O)O)c2nc(C)oc2n1 (stereo not given),97.4% (inactive),111% (inactive),90.1% (inactive),120% (inactive),101% (inactive),57.6%,121% (inactive),-5.89% (inactive),95.4% (inactive),7% (inactive),3.8% (inactive),4.51% (inactive),3.4% (inactive),102% (inactive),-0.13 (inactive),6% (inactive),-28% (inactive)
CC(C)(Sc1cc(C(C)(C)C)c(O)c(C(C)(C)C)c1)Sc1cc(C(C)(C)C)c(O)c(C(C)(C)C)c1,101% (inactive),105% (inactive),107% (inactive),101% (inactive),106% (inactive),60.1%,170% (inactive),-2.43% (inactive),90.1% (inactive),-5% (inactive),1.22% (inactive),10.6% (inactive),-3.38% (inactive),102% (inactive),-0.03 (inactive),21% (inactive),-17.7% (inactive)
C=C(C)[C@@H]1CC=C(CN2CCC(N3CCC(C(=O)N4CCCC4)CC3)CC2)CC1,105% (inactive),91.9% (inactive),120% (inactive),92% (inactive),101% (inactive),60.1%,292% (inactive),1.62% (inactive),92.9% (inactive),-18% (inactive),-3.2% (inactive),-12.5% (inactive),1.83% (inactive),130% (inactive),0.08 (inactive),-18% (inactive),6.11% (inactive)
CN(C)C(=O)Oc1cccc([N+](C)(C)C)c1,95.7% (inactive) and 98.8% (inactive),104% (inactive) and 109% (inactive),100% (inactive) and 91% (inactive),115% (inactive) and 112% (inactive),110% (inactive) and 105% (inactive),55.5% and 63.8%,158% (inactive) and 4880% (inactive),-2.82% (inactive) and 3.67% (inactive),93.6% (inactive) and 108% (inactive),-3% (inactive) and 4% (inactive),-26.2% (inactive) and -0.74% (inactive),-12.1% (inactive) and 15% (inactive),0% (inactive) and -1.87% (inactive),106% (inactive) and 97.8% (inactive),0 (inactive) and -0.13 (inactive),2% (inactive) and 4% (inactive),-0.06% (inactive) and -15.2% (inactive)
COc1ccc2nc(C)cc(Nc3ccccc3O)c2c1,94.2% (inactive),108% (inactive),90.1% (inactive),115% (inactive),99.4% (inactive),58%,120% (inactive),-7.25% (inactive),91.3% (inactive),-3% (inactive),7.69% (inactive),3.21% (inactive),1.21% (inactive),101% (inactive),0.01 (inactive),9% (inactive),-20% (inactive)
COc1ccc(C(=O)CC2OC(=O)c3c2ccc(OC)c3OC)cc1 (stereo not given),106% (inactive),100% (inactive),106% (inactive),99.9% (inactive),104% (inactive),63%,256% (inactive),4.73% (inactive),107% (inactive),2% (inactive),-6.79% (inactive),-3.63% (inactive),-4.39% (inactive),95.8% (inactive),-0.01 (inactive),8% (inactive),-2.69% (inactive)
O=C(O)/C=C/c1cccc(OCc2ccccc2)c1,93.8% (inactive),105% (inactive),93.4% (inactive),123% (inactive),82.2% (inactive),58.1%,131% (inactive),5.61% (inactive),104% (inactive),3% (inactive),4.34% (inactive),13.5% (inactive),-4.03% (inactive),94.3% (inactive),-0.24 (inactive),8% (inactive),-8.96% (inactive)
CC1(C)CC(=O)C(C2=NC(C)(C)Cc3ccccc32)=C(O)C1,103% (inactive),100% (inactive),108% (inactive),92.7% (inactive),101% (inactive),59.3%,48.2% (inactive),-2.53% (inactive),103% (inactive),4% (inactive),-9.99% (inactive),17.9% (inactive),1.49% (inactive),91.7% (inactive),0.14 (inactive),13% (inactive),-4.64% (inactive)
O=C(Nc1cccc(C(=O)O)c1)/C(=C\c1ccccc1)NC(=O)c1ccccc1,105% (inactive),98.3% (inactive),106% (inactive),84.8% (inactive),100% (inactive),58.1%,150% (inactive),-1.49% (inactive),95.7% (inactive),5% (inactive),-3.48% (inactive),0.49% (inactive),0.44% (inactive),99% (inactive),0.14 (inactive),15% (inactive),11% (inactive)
